# Assay results taken from publication PMC5540273 (PLoS ONE, 2017).
# “And” between values parts separate entries of the source, which are not always exact repeats. Equal values may be shown once. Read-outs that look alike come from different tables or passages of the source.
# How the values were obtained:
# [1] = tested on: TSSK3; settings: concentration: 1 μM, replicates: in singlicate, n = 1
# [2] = tested on: TTK; settings: concentration: 1 μM, replicates: in singlicate; n = 1
# [3] = tested on: TXK; settings: concentration: 1 μM, replicates: in singlicate, n = 1
# [4] = tested on: TYK2(JH1domain-catalytic); settings: concentration: 1 μM, replicates: in singlicate, n = 1
# [5] = tested on: TYK2(JH2domain-pseudokinase); settings: concentration: 1 μM, replicates: in singlicate, n = 1
# [6] = tested on: TYRO3; settings: concentration: 1 μM, replicates: in singlicate, n = 1
# [7] = tested on: ULK1; settings: concentration: 1 μM, replicates: in singlicate, n = 1
# [8] = tested on: ULK2; settings: concentration: 1 μM, replicates: in singlicate; n = 1
# [9] = tested on: ULK3; settings: concentration: 1 μM, replicates: in singlicate, n = 1
# [10] = tested on: T1, VEGFR2; settings: concentration: 1 μM, replicates: in singlicate, n = 1
# T1 construct: gene KDR
# [11] = tested on: T2, VPS34; settings: concentration: 1 μM, replicates: in singlicate, n = 1
# T2 construct: gene PIK3C3
# [12] = tested on: VRK2; settings: concentration: 1 μM, replicates: in singlicate, n = 1
# [13] = tested on: WEE1; settings: concentration: 1 μM, replicates: in singlicate, n = 1
# [14] = tested on: WEE2; settings: concentration: 1 μM, replicates: in singlicate; n = 1
# [15] = tested on: WNK1; settings: concentration: 1 μM, replicates: in singlicate, n = 1
# [16] = tested on: WNK2; settings: concentration: 1 μM, replicates: in singlicate, n = 1
# [17] = tested on: WNK3; settings: concentration: 1 μM, replicates: in singlicate, n = 1
# [18] = tested on: WNK4; settings: concentration: 1 μM, replicates: in singlicate, n = 1
# [19] = tested on: T3, YANK1; settings: concentration: 1 μM, replicates: in singlicate, n = 1
# T3 construct: gene STK32A
# [20] = tested on: T4, YANK2; settings: concentration: 1 μM, replicates: in singlicate, n = 1
# T4 construct: gene STK32B
# 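Further: KINOMEscan kinase panel screen.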
structure (smiles),measurement,setting,value
CC(C)(CN)c1nc(-c2ccc(Cl)c(O)c2)c(-c2ccncc2)[nH]1.O=C(O)C(F)(F)F [SB-477794],%Inh,[1]; 1 µM,6% and 16%
same,%Inh,[2],0%
same,%Inh,[3]; 1 µM,100% and 96.2%
same,%Inh,[4]; 1 µM,59% and 16%
same,%Inh,[5]; 1 µM,73% and 41%
same,%Inh,[6]; 1 µM,12% and 34%
same,%Inh,[7]; 1 µM,19% and 0%
same,%Inh,[8],0%
same,%Inh,[9]; 1 µM,16% and 2%
same,%Inh,[10]; 1 µM,86% and 83%
same,%Inh,[11]; 1 µM,0% and 48%
same,%Inh,[12]; 1 µM,41% and 42%
same,%Inh,[13]; 1 µM,8% and 7%
same,%Inh,[14],0%
same,%Inh,[15]; 1 µM,16% and 0%
same,%Inh,[16]; 1 µM,1% and 9%
same,%Inh,[17]; 1 µM,52% and 39%
same,%Inh,[18]; 1 µM,47% and 49%
same,%Inh,[19]; 1 µM,95.3% and 93.8%
same,%Inh,[20]; 1 µM,93.6% and 94%
CCc1nc(-c2cccc(C)c2)c(-c2ccnc(NCc3ccccc3)c2)s1,%Inh,[1],1%
same,%Inh,[2],12%
same,%Inh,[3],0%
same,%Inh,[4],0%
same,%Inh,[5],0%
same,%Inh,[6],0%
same,%Inh,[7],0%
same,%Inh,[8],8%
same,%Inh,[9],0%
same,%Inh,[10],0%
same,%Inh,[11],3%
same,%Inh,[12],0%
same,%Inh,[13],0%
same,%Inh,[14],25%
same,%Inh,[15],0%
same,%Inh,[16],12%
same,%Inh,[17],0%
same,%Inh,[18],0%
same,%Inh,[19],0%
same,%Inh,[20],2%
COc1ccc(Nc2nccc(N3CCC(NC(=O)Nc4cccc(C(C)=O)c4)C3)n2)cc1 (centres unmarked) [GSK1379731],%Inh,[1],8%
same,%Inh,[2],15%
same,%Inh,[3],0%
same,%Inh,[4],35%
same,%Inh,[5],16%
same,%Inh,[6],6%
same,%Inh,[7],18%
same,%Inh,[8],0%
same,%Inh,[9],16%
same,%Inh,[10],0%
same,%Inh,[11],31%
same,%Inh,[12],95.1%
same,%Inh,[13],6%
same,%Inh,[14],0%
same,%Inh,[15],4%
same,%Inh,[16],6%
same,%Inh,[17],28%
same,%Inh,[18],0%
same,%Inh,[19],0%
same,%Inh,[20],0%
CCCCCc1nc2c(N)ncnc2n1CCCCC [SKF-97255],%Inh,[1],0%
same,%Inh,[2],0%
same,%Inh,[3],12%
same,%Inh,[4],7%
same,%Inh,[5],9%
same,%Inh,[6],0%
same,%Inh,[7],12%
same,%Inh,[8],12%
same,%Inh,[9],11%
same,%Inh,[10],0%
same,%Inh,[11],0%
same,%Inh,[12],0%
same,%Inh,[13],0%
same,%Inh,[14],3%
same,%Inh,[15],7%
same,%Inh,[16],0%
same,%Inh,[17],0%
same,%Inh,[18],0%
same,%Inh,[19],0%
same,%Inh,[20],12%
Cc1nnc(-c2ccc3ncc(-c4ccc(S(C)=O)cc4)n3c2)o1 (centres unmarked),%Inh,[1],0%
same,%Inh,[2],0%
same,%Inh,[3],0%
same,%Inh,[4],5%
same,%Inh,[5],2%
same,%Inh,[6],9%
same,%Inh,[7],2%
same,%Inh,[8],18%
same,%Inh,[9],5%
same,%Inh,[10],0%
same,%Inh,[11],27%
same,%Inh,[12],0%
same,%Inh,[13],0%
same,%Inh,[14],13%
same,%Inh,[15],0%
same,%Inh,[16],1%
same,%Inh,[17],0%
same,%Inh,[18],7%
same,%Inh,[19],0%
same,%Inh,[20],0%
O=C1NC(=O)C(N2CCc3ccccc32)=C1c1cccc(Cl)c1 [SB-408010],%Inh,[1],0%
same,%Inh,[2],39%
same,%Inh,[3],0%
same,%Inh,[4],4%
same,%Inh,[5],0%
same,%Inh,[6],0%
same,%Inh,[7],0%
same,%Inh,[8],0%
same,%Inh,[9],14%
same,%Inh,[10],6%
same,%Inh,[11],0%
same,%Inh,[12],0%
same,%Inh,[13],0%
same,%Inh,[14],4%
same,%Inh,[15],0%
same,%Inh,[16],14%
same,%Inh,[17],0%
same,%Inh,[18],89%
same,%Inh,[19],0%
same,%Inh,[20],19%
Cl.Oc1cccc(Nc2ccnc3cc(-c4ccncc4)ccc23)c1 [GW494601],%Inh,[1],6%
same,%Inh,[2],39%
same,%Inh,[3],97.6%
same,%Inh,[4],93.1%
same,%Inh,[5],49%
same,%Inh,[6],82%
same,%Inh,[7],0%
same,%Inh,[8],0%
same,%Inh,[9],31%
same,%Inh,[10],95.4%
same,%Inh,[11],34%
same,%Inh,[12],6%
same,%Inh,[13],10%
same,%Inh,[14],7%
same,%Inh,[15],0%
same,%Inh,[16],13%
same,%Inh,[17],41%
same,%Inh,[18],46%
same,%Inh,[19],33%
same,%Inh,[20],12%
